ARNT-TACC3 inh: disruptors of ARNT/TACC3 protein interaction, primary screen, biochemical, AlphaScreen, single concentration; actives 0.66% (n = 390,000); inhibition, % at 9.99 µM; AlphaScreen His-ARNT PAS-B/GST-TACC3 binding, luminescence; TACC3 fragment carries E629A point mutation; AID 623870, 2012;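 active means mean inhibition of replicates at least 50% and at least half of replicates each reaching 50%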
Vif inh: HIV Vif self-association inhibitors, primary screen, imaging, HEK293T, single point. HEK293T cells, Vif self-association by quenched fluorescence, 24 h. inhibition, % at 7.49 µM. actives 0.35% (n = 340,000). AID 602346, 2012; in the data active means inhibition above about 50%, passing the limit was not always enough
H9c2 protect: cardioprotection against H2O2-induced cell death, primary screen, uHTS, H9c2 cells, ATPLite luminescence; H9c2 cardiomyocytes, H2O2 injury protection, 2 h; protection from H2O2 cell death, % at 20 µM; actives 0.63% (n = 360,000);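 active means compounds giving at least 50% protection of heart cells from peroxide-induced death in the single-dose screen, raw or plate-pattern-corrected value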
Glyco luc inh: increase of ERlucT glycosylation luciferase signal, primary screen, N-linked glycosylation inhibitor project, D54 ERlucT cells, luminescence, set 2; actives 0.23% (n = 360,000); D54 ERlucT glycosylation luciferase reporter, 24 h; percent of 100 nM tunicamycin response; AID 588692, 2011; reporter increase, % at 12.5 µM;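 active means mean luciferase reporter signal, scaled so untreated is 0 and the glycosylation-blocking control 100, at or above a set limit in every replicate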;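 further: luciferase carries N-glycosylation sites so blocking glycosylation raises the light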
aDG glyco act: activators of alpha-DG glycosylation, primary screen, uHTS, Pro5-aDG cells, AlphaScreen; actives 0.22% (n = 360,000); alpha-DG glycosylation AlphaScreen (IIH6); 0% Pro5, 100% B10-LARGE cell signal; AID 624168, 2012; activation, % at 10 µM;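 active means activation of at least 8% versus controls, or a plate z-score of at least 8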;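 further: Pro5 are CHO cells carrying HIG-tagged alpha-DG that lacks glycosylation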
Hits are given with their value; n = inactive; x = not tested or not shown. The list is not random: actives were taken first. Their share in the collection is about 1.7%.

SMILES	ARNT-TACC3 inh	Vif inh	H9c2 protect	Glyco luc inh	aDG glyco act
COc1ccc(OC)c(CNn2c(-c3ccccc3F)nc3ccccc3c2=O)c1	n	n	n	n	n
COc1ccc(/C=C/C(=O)NCC(=O)N/N=C/c2cc(Br)ccc2OCc2ccccc2)cc1	n	n	n	n	n
O=C(c1cc(-c2ccccc2)on1)N1CCc2ccccc2C1	n	n	n	n	n
COc1cc2[nH]c(=O)n3nc(-c4ccccc4)nc3c2cc1OC	n	n	95	n	n
N#CCC(CNc1ncc(C(F)(F)F)cc1Cl)OC(=O)c1ccc(Cl)cc1Cl (configuration not stated)	n	n	n	30.0	n
CCOc1ccccc1C(=O)N/N=C/c1cccc2cccnc12	72	n	86	n	n
Cc1ccccc1N=Cc1cccc(O)c1O	n	n	58	n	n
Cc1ccc(N=Cc2cccc(O)c2O)c(C)c1	n	n	73	n	n
CC(=O)Nc1ccc(S(=O)(=O)NNC(=O)C(=O)NNc2ccccn2)cc1	75	n	n	n	n
O=C(Nc1cccc(C(F)(F)F)c1)c1ccc(-n2cncn2)nc1	n	n	n	n	n
C[C@@H]1CN([C@H](C)CO)S(=O)(=O)c2ccc(C#CC3CC3)cc2O[C@@H]1CN(C)C(=O)Cc1ccncc1	n	x	x	x	x
CCCC(=O)Nc1cc(C)c2c(=O)oc3ccccc3c2n1	n	x	104	n	n
CCc1noc(C)c1C(=O)NNC(=O)c1ccc(N(CC)CC)cc1	n	59.5	n	n	n
CN(C)CC(=O)Nc1ccc2c(c1)[C@H]1C[C@@H](CC(=O)NCc3ccc4c(c3)OCO4)O[C@@H](CO)[C@H]1O2	n	x	x	x	x
CC(C)NC(=O)N(C)C[C@H]1Oc2ccc(NC(=O)C3CC3)cc2C(=O)N([C@H](C)CO)C[C@H]1C	n	x	x	x	x
CN(CC(=O)Nc1ccccc1Br)C(=O)CCc1ccccc1	n	n	n	n	n
CC(=O)Nc1ccc(C(=O)N/N=C/c2ccccc2OCc2ccccc2)cc1	x	n	n	41	n
CCNC(=O)C[C@@H]1CC[C@@H](NS(=O)(=O)c2ccc(F)cc2)[C@@H](CO)O1	n	x	x	x	x
CCCCn1c(N)c(S(=O)(=O)c2ccc(C)cc2)c2nc3ccccc3nc21	n	n	n	n	n
O=C(OCn1ncc(Cl)c(Cl)c1=O)c1ccc(C(F)(F)F)cc1	n	n	n	31	n
CCOC(=O)C1=Nc2ccccc2C1=[N+]=[N-]	n	n	72	n	n
O=C(/C=C/c1ccc(O)c(O)c1)c1ccc(S(=O)(=O)N2CCCCCC2)cc1	n	n	73.9	n	n
Cc1ccc(CN2CC(C(=O)Nc3nnc(SCc4c(Cl)cccc4Cl)s3)CC2=O)cc1 (configuration not stated)	n	n	n	n	n
CCc1nnc(NC(=O)c2ccc(OC)cc2OC)s1	n	n	n	n	n
Oc1c(Br)cc(Br)cc1C=Nc1cccc2ncccc12	n	n	64.2	n	n
SMILES	ARNT-TACC3 inh	Vif inh	H9c2 protect	Glyco luc inh	aDG glyco act
O=C(NCC1CCCO1)C(c1ccc(F)cc1)N(C(=O)Cn1nnc(-c2ccc(F)cc2)n1)c1cccc(O)c1 (configuration not stated)	n	n	56	n	n
CC(C)[C@H](NC(=O)c1ccccc1F)C(=O)Nc1ccc2c(c1)OCO2	n	n	n	n	n
Nc1ccc(S(=O)(=O)NCc2ccccn2)cc1	n	n	n	n	n
CNC[C@H]1Oc2c(NS(=O)(=O)c3ccccc3)cccc2C(=O)N([C@H](C)CO)C[C@H]1C	n	x	x	x	x
Cc1cc(C(=O)c2ccc(Cl)cc2)c(NC(=O)CCl)s1	n	n	n	n	n
COc1ccccc1C#Cc1cnc2c(c1)C(=O)N([C@H](C)CO)C[C@@H](C)[C@@H](CN(C)C(=O)CN(C)C)O2	n	x	x	x	x
CCOc1cc(/C=C2\C(=O)N(c3ccc(C(N)=O)cc3)N=C2C)ccc1OC(=O)c1cccs1	14	n	n	n	n
O=C(C[C@H]1C[C@H]2c3cc(NC(=O)Nc4ccc(C(F)(F)F)cc4)ccc3O[C@H]2[C@@H](CO)O1)NCc1cc(F)ccc1F	n	x	x	x	x
COC(=O)Nc1nc2ccc(-c3n[nH]c(=O)c4ccccc34)cc2[nH]1	n	n	68	n	n
CCOc1ccc(C(=O)N/N=C/c2cccc3cccnc23)cc1	65	x	n	n	n
CC1CCN(c2ccc3c(c2)S(=O)(=O)c2cccc(C(=O)NC4CCCCC4)c2C3=O)CC1	n	51	n	n	n
O=C(COC(=O)COc1ccc(Cl)cc1Br)NC1CCCC1	x	x	n	n	n
C[C@@H]1CN([C@H](C)CO)C(=O)c2cc(-c3cccc(F)c3)cnc2O[C@H]1CN(C)C(=O)C1CCC1	n	x	x	x	x
CC(C)C#Cc1ccc([C@@H]2[C@@H](C#N)N(C(=O)CN(C)C)[C@H]2CO)cc1	n	x	x	x	x
COc1ccc(C#Cc2ccc([C@@H]3[C@H]4CN(S(=O)(=O)c5cn(C)cn5)CCCCN4[C@H]3CO)cc2)cc1	n	x	x	x	x
COc1ccc(C(=O)Nc2cc3c(cc2N2CCCCC2)n(C)c(=O)n3C)cc1OC	n	n	n	n	n
Cc1sc2nc(CSCC(=O)N(CCC#N)c3ccccc3F)[nH]c(=O)c2c1C	n	n	59	n	n
S=C(NC1CC1)N1CCc2ccccc2C1	n	94.0	n	n	n
C=CCc1cccc(/C=N/NC(=O)CNc2ccccc2)c1O	n	n	n	n	n
COc1cc(CNCc2ccccc2)c(Br)cc1OC1CCCC1	n	75	n	n	n
COc1cc(CN2C[C@@H](CO)O[C@@H](n3cnc4c(Nc5ccccc5)ncnc43)C2)cc(OC)c1OC	x	n	79	n	n
CCOc1ccc(C(=O)COC(=O)c2nn(CC)c(=O)c3ccccc23)cc1	n	n	n	n	n
C[C@H](O)C#Cc1cnc2c(c1)C(=O)N([C@H](C)CO)C[C@@H](C)[C@H](CN(C)C(=O)CN1CCOCC1)O2	n	x	x	x	x
CCOc1cc(-c2cc(-c3ccc(N)cc3)nc(N)c2C#N)ccc1O	n	n	116.2	n	n
C=CCc1cccc(/C=N/NC(=O)CNc2cccc3ccccc23)c1O	n	n	n	n	n

Bioassay records (PubChem BioAssay)
